For orientation: AC50 means the concentration at which the activity in the assay is half-maximal.

Records with an inconclusive call do not appear. Active and inactive are the calls of the source. How the source made its calls: active means hit-call score of the fitted dose curve at least 0.9, where 1 is the maximum; inconclusive means response in the unintended direction; inactive means score below 0.9.

The text below walks through data of PubChem BioAssay (EPA / NIEHS).

Sequence of sheep Cyclooxygenase-2 (Cox2), PTGS2 (gene 443460) (P79208 whole entry, looked up): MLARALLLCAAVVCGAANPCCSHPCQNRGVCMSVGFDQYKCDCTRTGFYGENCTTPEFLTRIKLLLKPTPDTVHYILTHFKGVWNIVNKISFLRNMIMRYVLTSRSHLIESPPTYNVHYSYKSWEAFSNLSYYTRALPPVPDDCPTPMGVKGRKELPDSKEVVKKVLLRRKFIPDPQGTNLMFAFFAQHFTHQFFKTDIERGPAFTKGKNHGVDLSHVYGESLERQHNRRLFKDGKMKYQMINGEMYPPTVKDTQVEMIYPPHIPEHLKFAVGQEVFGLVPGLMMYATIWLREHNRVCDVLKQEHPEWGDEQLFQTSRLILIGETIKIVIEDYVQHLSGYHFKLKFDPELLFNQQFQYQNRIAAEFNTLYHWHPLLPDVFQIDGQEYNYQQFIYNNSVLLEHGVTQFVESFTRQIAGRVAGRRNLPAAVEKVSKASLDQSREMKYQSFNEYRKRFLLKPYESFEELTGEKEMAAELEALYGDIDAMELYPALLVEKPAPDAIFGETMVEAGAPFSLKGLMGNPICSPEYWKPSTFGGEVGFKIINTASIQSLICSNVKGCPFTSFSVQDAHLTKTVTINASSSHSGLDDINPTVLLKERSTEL
Sequence of human Vascular Endothelial Growth Factor Receptor 2 (VEGFR2), KDR (gene 3791) (P35968 whole entry, looked up): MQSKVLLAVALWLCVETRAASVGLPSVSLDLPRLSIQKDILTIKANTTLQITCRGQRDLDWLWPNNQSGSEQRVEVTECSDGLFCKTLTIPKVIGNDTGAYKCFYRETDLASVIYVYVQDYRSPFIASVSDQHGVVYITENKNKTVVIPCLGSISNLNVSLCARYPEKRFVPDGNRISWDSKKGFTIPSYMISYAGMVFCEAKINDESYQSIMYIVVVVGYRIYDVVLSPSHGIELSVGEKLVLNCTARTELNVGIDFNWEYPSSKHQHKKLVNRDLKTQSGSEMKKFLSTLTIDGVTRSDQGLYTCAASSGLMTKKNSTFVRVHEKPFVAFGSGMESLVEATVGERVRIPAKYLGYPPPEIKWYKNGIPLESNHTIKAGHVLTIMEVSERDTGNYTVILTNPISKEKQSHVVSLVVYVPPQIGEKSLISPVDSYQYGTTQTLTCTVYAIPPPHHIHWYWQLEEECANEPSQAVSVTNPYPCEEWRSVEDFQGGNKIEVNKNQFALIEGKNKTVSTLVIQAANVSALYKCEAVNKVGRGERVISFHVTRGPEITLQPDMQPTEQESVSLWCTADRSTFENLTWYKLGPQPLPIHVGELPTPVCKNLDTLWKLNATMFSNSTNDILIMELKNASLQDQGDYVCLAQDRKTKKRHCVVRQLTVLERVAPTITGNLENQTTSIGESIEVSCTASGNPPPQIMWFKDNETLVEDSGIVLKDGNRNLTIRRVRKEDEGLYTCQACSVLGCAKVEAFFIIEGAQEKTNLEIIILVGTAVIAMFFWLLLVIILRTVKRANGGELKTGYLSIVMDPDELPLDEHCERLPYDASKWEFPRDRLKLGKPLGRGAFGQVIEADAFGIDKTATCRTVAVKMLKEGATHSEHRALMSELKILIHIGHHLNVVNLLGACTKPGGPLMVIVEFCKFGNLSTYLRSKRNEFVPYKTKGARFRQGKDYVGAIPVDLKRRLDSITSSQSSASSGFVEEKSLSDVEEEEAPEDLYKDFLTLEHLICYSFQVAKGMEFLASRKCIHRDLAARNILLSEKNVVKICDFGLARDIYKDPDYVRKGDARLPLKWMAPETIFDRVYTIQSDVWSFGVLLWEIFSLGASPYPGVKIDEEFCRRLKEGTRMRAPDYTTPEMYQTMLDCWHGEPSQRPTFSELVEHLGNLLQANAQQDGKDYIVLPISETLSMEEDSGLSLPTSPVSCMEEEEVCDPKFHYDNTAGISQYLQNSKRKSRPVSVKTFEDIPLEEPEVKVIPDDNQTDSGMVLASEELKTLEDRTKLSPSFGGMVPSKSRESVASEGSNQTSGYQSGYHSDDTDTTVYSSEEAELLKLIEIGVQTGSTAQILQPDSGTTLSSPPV
Sequence of rat Constitutive Nitric Oxide Synthase (CNOS), Nos1 (gene 24598) (P29476 whole entry, looked up): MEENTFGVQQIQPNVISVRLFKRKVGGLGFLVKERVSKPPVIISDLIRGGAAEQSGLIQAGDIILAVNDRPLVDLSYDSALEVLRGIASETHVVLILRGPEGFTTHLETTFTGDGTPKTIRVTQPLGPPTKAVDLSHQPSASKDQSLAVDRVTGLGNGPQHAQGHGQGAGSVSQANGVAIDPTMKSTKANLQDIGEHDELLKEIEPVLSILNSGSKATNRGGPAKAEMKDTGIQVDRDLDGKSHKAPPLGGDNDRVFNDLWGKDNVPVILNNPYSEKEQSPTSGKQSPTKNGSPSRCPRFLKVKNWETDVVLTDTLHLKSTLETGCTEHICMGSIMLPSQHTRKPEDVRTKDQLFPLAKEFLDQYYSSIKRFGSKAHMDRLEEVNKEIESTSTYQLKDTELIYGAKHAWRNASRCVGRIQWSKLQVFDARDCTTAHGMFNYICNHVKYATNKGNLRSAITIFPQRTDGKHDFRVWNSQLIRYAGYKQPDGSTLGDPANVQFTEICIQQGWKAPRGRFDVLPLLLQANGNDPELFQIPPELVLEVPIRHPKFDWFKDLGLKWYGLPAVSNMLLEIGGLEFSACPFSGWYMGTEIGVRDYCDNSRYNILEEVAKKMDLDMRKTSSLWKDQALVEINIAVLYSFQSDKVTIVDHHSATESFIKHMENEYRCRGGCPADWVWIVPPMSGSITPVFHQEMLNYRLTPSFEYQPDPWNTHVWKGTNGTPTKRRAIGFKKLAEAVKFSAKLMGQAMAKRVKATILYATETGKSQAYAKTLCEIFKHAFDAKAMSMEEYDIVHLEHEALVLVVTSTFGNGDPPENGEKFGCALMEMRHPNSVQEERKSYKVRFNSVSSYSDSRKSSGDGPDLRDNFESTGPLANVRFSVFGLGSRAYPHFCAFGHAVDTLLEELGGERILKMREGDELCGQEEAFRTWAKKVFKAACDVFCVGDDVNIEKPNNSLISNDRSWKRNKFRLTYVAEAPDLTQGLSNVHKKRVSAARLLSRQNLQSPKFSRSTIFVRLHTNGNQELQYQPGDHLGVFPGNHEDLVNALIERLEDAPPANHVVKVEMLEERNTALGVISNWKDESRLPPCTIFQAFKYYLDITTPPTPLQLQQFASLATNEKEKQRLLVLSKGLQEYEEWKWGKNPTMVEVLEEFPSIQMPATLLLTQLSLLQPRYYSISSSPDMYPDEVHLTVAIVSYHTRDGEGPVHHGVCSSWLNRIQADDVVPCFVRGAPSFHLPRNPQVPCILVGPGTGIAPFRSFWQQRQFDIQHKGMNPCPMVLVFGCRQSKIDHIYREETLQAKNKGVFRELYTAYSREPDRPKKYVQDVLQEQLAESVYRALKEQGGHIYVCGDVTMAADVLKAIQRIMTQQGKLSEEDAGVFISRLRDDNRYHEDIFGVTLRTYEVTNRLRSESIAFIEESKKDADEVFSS
Sequence of rabbit Imidazoline 2 Central (I2C), CKB (gene 100009085) (P00567 whole entry, looked up): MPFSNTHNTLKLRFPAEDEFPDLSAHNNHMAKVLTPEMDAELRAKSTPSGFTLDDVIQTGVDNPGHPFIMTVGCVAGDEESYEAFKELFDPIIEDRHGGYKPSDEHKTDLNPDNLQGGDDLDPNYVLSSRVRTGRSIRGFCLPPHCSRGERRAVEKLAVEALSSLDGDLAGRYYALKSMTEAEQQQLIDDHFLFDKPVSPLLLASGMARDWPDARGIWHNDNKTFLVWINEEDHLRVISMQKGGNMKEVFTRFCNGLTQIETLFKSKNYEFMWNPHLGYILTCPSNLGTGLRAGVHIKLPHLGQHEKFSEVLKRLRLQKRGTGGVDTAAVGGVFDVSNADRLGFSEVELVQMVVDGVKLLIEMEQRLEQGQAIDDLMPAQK

One test deals with human Tyrosine Protein Kinase Receptor Tie-2 (Tie2), TEK (gene 7010) (UniProt Q02763). In words: NVS_ENZ_hTie2: NovaScreen (NVS) Enzymatic Assay for human Tyrosine Protein Kinase Receptor Tie-2 (Tie2) (AID 2283225). An outline of the steps: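 Recombinant human Tie2 kinase activity was read cell-free by fluorescence with electrophoretic mobility shift, 1 hour after dosing. The screen used 25 uM in duplicate, then concentration-response up to 50 uM. Signal loss was scored against DMSO.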
As to `CC1(C)CN=C(NN=C(/C=C/c2ccc(C(F)(F)F)cc2)/C=C/c2ccc(C(F)(F)F)cc2)NC1`, the molecule was called inactive.

As to `CSC(C)(C)C=NO`, the molecule was classed as inactive. Still for that read-out and setting: to `O=c1ssc(Cl)c1Cl` belongs “inactive”. The same measure, in the same setting: to `O=P1(N(CCCl)CCCl)NCCCO1` (stereo not drawn) belongs “inactive”; to `CC(C)(C)OOC(C)(C)C`, “inactive”.

Another test deals with rabbit Imidazoline 2 Central (I2C), CKB (gene 100009085) (UniProt P00567). Description: NVS_ENZ_rabI2C: NovaScreen (NVS) Enzymatic Assay for rabbit Imidazoline 2 Central (I2C) (AID 2283228). The method, boiled down:
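Rabbit brain membranes, cell-free; readout by filter-based scintillation counting 1.5 hours after dosing, loss of signal vs DMSO. Initial duplicate test at 25 uM, then concentration-response with 50 uM top concentration.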
As to `Cc1ccc(N)cc1N`, the outcome was inactive.

Regarding `Nc1ccc2ccccc2c1`, the concentration at half-maximal activity (AC50) was 13.7 µM (active). With `Cc1cccc(N)c1`, the call was inactive.

A further test addresses human Vascular Endothelial Growth Factor Receptor 2 (VEGFR2), KDR (gene 3791) (UniProt P35968). Description: NVS_ENZ_hVEGFR2: NovaScreen (NVS) Enzymatic Assay for human Vascular Endothelial Growth Factor Receptor 2 (VEGFR2) (AID 2283230). The method, boiled down:
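Cell-free recombinant VEGFR2 kinase, fluorescent substrate with electrophoretic mobility-shift separation; read 1 h after dosing. Screened at 25 uM in duplicate, hits to concentration-response up to 50 uM; loss-of-signal versus DMSO.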
On to `CCCCN(CCCC)SN(C)C(=O)Oc1cccc2c1OC(C)(C)C2`, for which the call was inactive. In the case of `Cc1cccc(N)c1`, the molecule was classed as inactive. On the same count and under the same terms, to `CCCN(CCC)c1c([N+](=O)[O-])cc(C(C)C)cc1[N+](=O)[O-]` belongs “inactive”. Same read-out and setting: next, `O=c1ssc(Cl)c1Cl`: “inactive”; `ClC1=C(Cl)C2(Cl)C3C(Cl)C(Cl)CC3C1(Cl)C2(Cl)Cl` (stereo not drawn): “inactive”.

The target of the next test is sheep Cyclooxygenase-2 (Cox2), PTGS2 (gene 443460) (UniProt P79208). In words: NVS_ENZ_oCOX2: NovaScreen (NVS) Enzymatic Assay for sheep Cyclooxygenase-2 (Cox2) (AID 2283231). The method, boiled down:
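Compounds were first run at 25 uM in duplicate against tissue-extracted ovine COX-2; those passing a preset inhibition threshold went to singleton concentration-response testing with a 50 uM maximum. Read-out: absorbance at 0.66 hour.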
Take `CC1(C)CN=C(NN=C(/C=C/c2ccc(C(F)(F)F)cc2)/C=C/c2ccc(C(F)(F)F)cc2)NC1`: the half-maximal activity concentration (AC50) was 17.4 µM (active). With `O=[N+]([O-])c1ccc(Cl)c(Cl)c1`, the half-maximal activity concentration (AC50) is 18.5 µM (active). Consider `Nc1ccc2ccccc2c1`, for which the concentration at half-maximal activity (AC50) is 7.93 µM (active). `c1ccc(OP(Oc2ccccc2)Oc2ccccc2)cc1`: the result was inactive.

Another test deals with rat Catechol-O-Methyl Transferase (COMT), Comt (gene 24267) (UniProt P22734). Description: NVS_ENZ_rCOMT: NovaScreen (NVS) Enzymatic Assay for rat Catechol-O-Methyl Transferase (COMT) (AID 2283235). As for the experimental part: NVS_ENZ_rCOMT is a biochemical, single-readout assay that uses extracted gene-proteins from Rat dorsal striatum in a tissue-based cell-free assay. Measurements were taken 0 hour after chemical dosing in a 96-well plate.NVS_ENZ_rCOMT is one of one assay component(s) measured or calculated from the NVS_ENZ_rCOMT assay. It is designed to make measurements of enzyme activity, a form of enzyme reporter, as detected with absorbance signals by HPLC and Spectrophotometry technology.Data from the assay component NVS_ENZ_rCOMT was analyzed into 1 assay endpoint. This assay endpoint, NVS_ENZ_rCOMT, was analyzed in the positive analysis fitting direction relative to DMSO as the negative control and baseline of activity. Using a type of enzyme reporter, loss-of-signal activity can be used to understand changes in the enzymatic activity as they relate to the gene Comt. Furthermore, this assay endpoint can be referred to as a primary readout, because this assay has produced multiple assay endpoints where this one serves a enzymatic activity function. To generalize the intended target to other relatable targets, this assay endpoint is annotated to the methyltransferase intended target family, where the subfamily is o-methyltransferase.
Sequence of rat Catechol-O-Methyl Transferase (COMT), Comt (gene 24267) (P22734 whole entry, looked up): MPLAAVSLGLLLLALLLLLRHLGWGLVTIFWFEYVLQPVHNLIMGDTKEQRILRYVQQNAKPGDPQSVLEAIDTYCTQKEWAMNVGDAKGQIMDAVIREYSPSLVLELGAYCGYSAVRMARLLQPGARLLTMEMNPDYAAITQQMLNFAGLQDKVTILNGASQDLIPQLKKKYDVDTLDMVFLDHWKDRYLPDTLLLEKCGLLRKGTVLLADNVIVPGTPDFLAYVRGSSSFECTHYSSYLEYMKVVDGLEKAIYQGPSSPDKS
Binding assays used specific radioligands (tritiated, iodinated) with non-radioactive competitive displacement ligands in agonist or antagonist protocols (as indicated) and various reference compounds and inhibitors to titrate specific binding to receptors and transporters. Most enzyme assays (CYPs, kinases, phosphatases, proteases, HDACs) used recombinant protein and specific substrates (fluorescence mostly, some colorimetric and radioactive) and inhibitors, followed by a biochemical separation of substrate and product. All assays for the biochemical HTS were initially run in duplicate at a single concentration (10 uM for CYP450 assays and 25 uM for all others). […]
`CCCCc1ccccc1`: the molecule was called inactive.

Consider `CSC(C)(C)C=NO`, for which the call was inactive. On to `CC(Cc1ccc(OCC(=O)O)cc1)NCC(O)c1csc(C(F)(F)F)n1` (stereo not drawn), for which the result was inactive.

For a further test, the target named is rat Constitutive Nitric Oxide Synthase (CNOS), Nos1 (gene 24598) (UniProt P29476). Description: NVS_ENZ_rCNOS: NovaScreen (NVS) Enzymatic Assay for rat Constitutive Nitric Oxide Synthase (CNOS) (AID 2283236). The method, boiled down:
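Enzyme activity in rat brain membrane preparation, read 1 h after dosing by filter-based radiometric scintillation counting. Primary screen in duplicate at 25 uM; actives (e.g., ≥30% inhibition) then run in concentration-response up to 50 uM.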
On to `Cc1ccc(N)cc1N`, for which the concentration at half-maximal activity (AC50) was 6.59 µM (active). Take `ClC(Cl)(Cl)c1ccccc1`: the outcome was inactive. On the same count and under the same terms, next, `[N-]=[N+]=[N-]`: “inactive”.
